Reference: PubChem BioAssay (NCATS)
Values joined by “and” are separate entries in the source; they are usually repeats but may differ in a detail not shown here. Identical values can stand only once. Records with an inconclusive call do not appear. Active and inactive are the calls of the source. Calls come from the whole dose curve; as a rule, active = well fitted curve in the direction sought with a large enough effect; inconclusive = small, poorly fitted or top-dose-only effect, or another doubt; inactive = no such curve, though single readings can be large; an effect the other way counts as inactive or inconclusive.

What was measured:
[1] = Viability qHTS for spleen associated tyrosine kinase inhibitor (SYKi) naive MV4-11 cells (AID 1963823); note: nearly all actives have a fitted effect of over 40% in size
Method in brief: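 In this viability screen, compounds acted on SYK inhibitor naive MV4-11 cells for three days (72 hr, 37 C). Remaining viable cells were measured by CellTiter-Glo luminescence following a 10 min room-temperature development.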

[2] = Viability qHTS for spleen associated tyrosine kinase inhibitor (SYKi) drug resistant MV4-11 cells (AID 1963824); note: nearly all actives have a fitted effect of over 35% in size
Method in brief: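 SYK inhibitor-resistant MV4-11 AML cells, 500 per well, added to predispensed compounds and incubated 72 hr at 37 C, 5% CO2. Viability measured by CellTiter-Glo luminescence after 10 min at room temperature.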

[3] = Quantitative highthroughput screen to assess conditional lethalithy of NOMO1 cells grown in RPMI1640 with untreated serum (RPMI+s) (AID 1963876); note: nearly all actives have a fitted effect of over 35% in size;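 for Viability: 100% = DMSO wells and 0% = empty wells without cells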
Method in brief: (§1)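 Each medium arm—HPLM with 10% dialyzed FBS, or RPMI1640 with 5 mM glucose and 10% untreated or dialyzed FBS—was screened against an 11-point, 3-fold compound titration for 48 h at 37 °C, with CellTiter-Glo luminescence as endpoint.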

[4] = Quantitative highthroughput screen to assess conditional lethalithy of P12 Ichikawa cells grown in Human Plasma-Like Medium with dialyzed fetal bovine serum (HPLM+ds) (AID 1963879); settings: Potency: viability; note: nearly all actives have a fitted effect of over 35% in size; for Viability: series mostly up to about 46 µM
Method in brief: as §1

[5] = Quantitative highthroughput screen to assess conditional lethalithy of P12 Ichikawa cells grown in RPMI1640 with dialyzed fetal bovine serum (RPMI+ds) (AID 1963880); settings: Potency: P12-Ichikawa viability; note: nearly all actives have a fitted effect of over 35% in size;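 for Viability: 100% = DMSO wells and 0% = empty wells on each plate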
Method in brief: as §1

[6] = Quantitative highthroughput screen to assess conditional lethalithy of P12 Ichikawa cells grown in RPMI1640 with untreated serum (RPMI+s) (AID 1963881); settings: Potency: viability; note: nearly all actives have a fitted effect of over 35% in size;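 for Viability: series mostly up to about 46 µM; 100% = DMSO wells and 0% = empty wells without cells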
Method in brief: as §1

[7] = Quantitative highthroughput screen to assess conditional lethalithy of SEM cells grown in Human Plasma-Like Medium with dialyzed fetal bovine serum (HPLM+ds) (AID 1963882); note: nearly all actives have a fitted effect of over 35% in size; for Viability: series mostly up to about 46 µM
Method in brief: as §1

[8] = Quantitative highthroughput screen to assess conditional lethalithy of SEM cells grown in RPMI1640 with unreated serum (RPMI+s) (AID 1963883); note: nearly all actives have a fitted effect of over 35% in size;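 for Viability: 100% = DMSO wells and 0% = empty wells without cells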
Method in brief: as §1

[9] = Cellular viability qHTS for adrenocortical cancer (ACC) cell line NCI-H295R (AID 1963990); note: nearly all actives have a fitted effect of over 60% in size
Method in brief: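 Readout: CellTiter-Glo luminescence, 20 min RT. Exposure: 48 h, 37C/5% CO2. Cells: NCI-H295R, ITS-DMEM serum-free. Range: up to 46 uM. Analysis: 4PL fit, IC50 plus efficacy.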

[10] = Quantitative highthroughput screen to assess conditional lethalithy of NOMO1 cells grown in Human Plasma-Like Medium with dialyzed fetal bovine serum (HPLM+ds) (AID 1963878); note: nearly all actives have a fitted effect of over 35% in size;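 for Viability: 100% = DMSO wells and 0% = empty wells on each plate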
Method in brief: as §1

[11] = Quantitative highthroughput screen to assess conditional lethalithy of SEM cells grown in RPMI1640 with dialyzed fetal bovine serum (RPMI+ds) (AID 1963884); note: nearly all actives have a fitted effect of over 35% in size;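 for Viability: series mostly up to about 46 µM; 100% = DMSO control wells and 0% = empty wells without cells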
Method in brief: as §1

[12] = Cellular viability qHTS for adrenocortical cancer (ACC) cell line SW-13 (AID 1963989); settings: SW-13 ACC cells viability, CellTiter-Glo, 48 h; activity (max response): hits give low values; note: nearly all actives have a fitted effect of over 65% in size;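 for activity (max response): cells grown in serum-free medium with ITS supplement; % is set by controls: 0 for no effect and ±100 for the full control effect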
Method in brief: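 Compound titrations (up to 46 uM final, in DMSO) were applied to SW-13 cells for 48 h at 37C/5% CO2. Reading used CellTiter-Glo after 20 min at room temperature; fitted curves yielded IC50 and efficacy.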

[13] = Quantitative highthroughput screen to assess conditional lethalithy of NOMO1 cells grown in RPMI1640 with dialyzed fetal bovine serum (RPMI+ds) (AID 1963877); note: nearly all actives have a fitted effect of over 30% in size;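 for Viability: series mostly up to about 46 µM; 100% = DMSO control wells and 0% = empty wells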
Method in brief: as §1
Potency is the fitted concentration of half-maximal effect.

CC[C@H](C)n1cc(C)c2c(C(=O)NCc3c(C)cc(C)[nH]c3=O)cc(-c3ccc(N4CCNCC4)nc3)cc21
inactive: Potency [3] | Potency [4] | Potency [5] | Potency [6] | Potency [7] | Potency [8]
active: Potency [1] 7.42 µM | Potency [2] 10.5 µM | Potency [9] 28.2 µM

CC[C@H](C)C(=O)O[C@H]1C[C@@H](C)C=C2C=C[C@H](C)[C@H](CC[C@@H]3C[C@@H](O)CC(=O)O3)[C@H]21
active: Potency [1] 8.33 µM | Potency [2] 2.66 µM and 3.17 µM and 4.68 µM | Potency [10] 14.8 µM
inactive: Potency [3] | Potency [7] | Potency [11] | activity (max response) [12] -5.87%

CN1CCN(c2ncc(-c3cc(Cl)cc(Cl)c3Cl)c(N)n2)CC1
inactive: Potency [7] | Potency [8] | Potency [11]
active: Potency [1] 16.6 µM | Potency [2] 16.6 µM | Potency [3] 0.332 µM | Potency [4] 2.64 µM | Potency [5] 3.72 µM | Potency [9] 22.4 µM

Nc1ccc(C(=O)c2cc3c(ccc4ccccc43)[nH]2)cc1
active: Potency [1] 4.28 µM | Potency [2] 4.81 µM | Potency [3] 14.8 µM | Potency [4] 2.96 µM | Potency [5] 5.9 µM | Potency [6] 3.32 µM | Potency [7] 2.96 µM | Potency [8] 3.72 µM | Potency [11] 2.96 µM | Potency [12] 2.24 µM | Potency [9] 2.51 µM

Nc1ncnc2ccccc12
inactive: Potency [1] | Potency [2] | Potency [3] | Potency [4] | Potency [5] | Potency [6] | Potency [7] | Potency [8] | Potency [11] | activity (max response) [12] 12% | Potency [9]

Cc1nc2cnc3ccc(C#Cc4cccnc4)cc3c2n1-c1ccc(C(C)(C)C#N)cc1
active: Potency [1] 8.2 µM and 235 nM | Potency [2] 8.2 µM and 332 nM | Potency [3] 1.32 µM | Potency [10] 0.209 µM | Potency [8] 0.132 µM | Potency [11] 0.209 µM | Potency [9] 0.891 µM

O=C(Nc1cccnc1)N1CCC(Cc2cccc(Oc3ccc(C(F)(F)F)cn3)c2)CC1
active: Potency [1] 3.66 µM and 4.17 µM | Potency [2] 4.61 µM and 3.72 µM | Potency [3] 10.5 µM | Potency [4] 8.33 µM | Potency [5] 4.18 µM | Potency [6] 3.72 µM | Potency [8] 2.96 µM | Potency [12] 15.8 µM

Clc1ccc(C(Cn2ccnc2)OCc2ccsc2Cl)c(Cl)c1 (stereo not drawn)
inactive: Potency [3] | Potency [10]
active: Potency [1] 8.33 µM | Potency [2] 9.34 µM | Potency [12] 18.4 µM | Potency [9] 31.6 µM

O=C(C1CCCCC1)N1CC(=O)N2CCc3ccccc3C2C1 (stereo not drawn)
active: Potency [8] 0.332 µM
inactive: Potency [1] | Potency [2] | Potency [3] | Potency [10] | activity (max response) [12] -9.94% and -6.75%

CCOC(=O)[C@@H](N)CCC(=O)N[C@@H](CSCc1ccccc1)C(=O)N[C@@H](C(=O)OCC)c1ccccc1
inactive: Potency [13] | Potency [4] | Potency [5] | Potency [6] | Potency [7] | Potency [8] | Potency [11] | activity (max response) [12] -10.6%
active: Potency [1] 5.9 µM | Potency [2] 5.9 µM

C[N+]1(C)[C@@H]2C[C@@H](OC(=O)C(O)(c3cccs3)c3cccs3)C[C@H]1[C@@H]1O[C@@H]12
inactive: Potency [1] | Potency [2] | Potency [13] | Potency [4] | Potency [5] | Potency [7] | Potency [8] | Potency [11]

O=C(CCCCCCC(=O)Nc1ccccc1)NO
active: Potency [1] 1.64 µM and 1.48 µM | Potency [2] 1.3 µM and 1.18 µM | Potency [13] 16.6 µM | Potency [10] 10.5 µM | Potency [4] 4.18 µM | Potency [5] 3.32 µM | Potency [8] 3.72 µM | Potency [11] 3.32 µM | Potency [9] 820 nM and 1 µM

OCc1ccc(-c2ccc(-c3ccc(CO)s3)o2)s1
active: Potency [1] 1.18 µM | Potency [2] 0.833 µM | Potency [9] 28.2 µM
inactive: Potency [13] | Potency [10] | Potency [4] | Potency [6] | Potency [7] | Potency [11] | activity (max response) [12] -9.77%

Cc1ccc2nc(NCCN)c3ncc(C)n3c2c1
active: Potency [1] 2.31 µM | Potency [2] 4.61 µM and 2.63 µM | Potency [13] 26.4 µM | Potency [10] 23.5 µM | Potency [7] 11.8 µM | Potency [8] 23.5 µM | Potency [11] 20.9 µM | Potency [12] 6.31 µM | Potency [9] 8.91 µM

CC1(C)CCC(CN2CCN(c3ccc(C(=O)NS(=O)(=O)c4ccc(NCC5CCOCC5)c([N+](=O)[O-])c4)c(Oc4cnc5[nH]ccc5c4)c3)CC2)=C(c2ccc(Cl)cc2)C1
inactive: activity (max response) [12] -2.3% | Potency [9]
active: Potency [1] 0.105 µM | Potency [2] 10 nM and 41.7 nM | Potency [13] 0.105 µM | Potency [7] 0.0332 µM | Potency [8] 0.0526 µM | Potency [11] 0.0264 µM
